What follows are compounds tested against Glucose transporter (Leishmania mexicana) (UniProt O61059) (assay: ST_JUDE_LEISH: Cytotoxicity at 2uM final concentration against transgenic Leishmania Mexicana promastigotes LmGT2 that are glucose transport deficient and complemented with the L. Mexicana glucose transporter 2. Activity is measured by DNA content using SYBR green in vitro).
Assay type: functional

| SMILES | inhibition |
| --- | --- |
| O=C(NCCCCCN1CCC(c2ccc(O)cc2)CC1)c1ccc(-c2ccccc2)cc1 | 6% |
| COc1cc(OCCCN(C)Cc2ccc(OC)c(OC)c2)ccc1NC(=O)c1cccc2c(O)c3cccc(F)c3nc12 | 0.63% |
| CSc1nc2cc3c(cc2n1C(=O)c1ccc(C)cc1)OCCO3 | 2.89% |
| Cn1cncc1C(=O)Nc1cccc(-c2ccc(-c3nc4ccccc4[nH]3)cc2)c1 | -0.9% |
| CCC(C)NC(=O)Nc1ccc(-c2cccc(-c3nc4cccc(C)c4[nH]3)c2)cc1 (stereo not given) | -0.8% |
| COc1cc(Cc2cnc(N)nc2N)cc(OCCCN2C(=O)c3ccccc3C2=O)c1OC | 6.69% |
| O=C(Nc1cccc([N+](=O)[O-])c1)Nc1cccc(C(F)(F)F)c1 | 2.9% |
| O=C(NCCc1ccc(Cl)c(Cl)c1)[C@@H]1CCCN1C(=O)c1ccc(O)c(-c2cccc(C(F)(F)F)c2)c1 | -2.44% |
| COCCN(C)c1ccc(C(=O)Nc2ccccc2)cc1NS(=O)(=O)Cc1ccccc1 | 3.54% |
| CC(Cc1ccc(C(=O)Nc2ccc(CC(C)NCCc3cccc(Cl)c3)cc2)cc1)NCCc1ccc(C(F)(F)F)cc1 (stereo not given) | 48.1% |
| Cc1cccc2nc(-c3ccc(-c4ccc(CN5CCN(CCO)CC5)cc4)s3)[nH]c12 | 7.69% |
| CS(=O)(=O)Nc1ccc(-c2ccc3ccnc(N)c3c2)cc1 | 6.67% |
| Cc1cc(-c2cnc(N)c(-c3ccc(N4CCN(C)CC4)cc3)c2)cc(C)c1O | 2.45% |
| CCN(C1CCCCC1)S(=O)(=O)c1ccc(OC)c(N2CCN(C(=O)C(Cl)(Cl)Cl)CC2)c1 | -0.47% |
| CCN(C(=O)c1ccc(NC(=O)c2cccs2)cc1)c1nc2c(C)cccc2s1 | 2.9% |
| CCCOc1cc(NC(=O)Nc2ccnc3ccccc23)cc(OCCC)c1 | 3.42% |
| COCCN1CCC(NCC(C)(C)c2nc(-c3ccc(Cl)c(O)c3)c(-c3ccncc3)[nH]2)CC1 | 6.49% |
| Clc1cc(Br)ccc1-c1ccc(CNCC2CCNCC2)o1 | 1.69% |
| O=C(Nc1cccc(Cl)c1N1CCOCC1)C(Cl)(Cl)Cl | 1.03% |
| CCN(CC)CCNc1c2ccc(Cl)cc2nc2ccc(OC)nc12 | 3.99% |

| SMILES | inhibition |
| --- | --- |
| S=C(Nc1cccc(Cl)c1)NC1CCN(c2ccnc3cc(Cl)ccc23)C1 (stereo not given) | 9.07% |
| COC(=O)c1cccc(CNCc2ccc(-c3ccc(-c4nc5cc(F)ccc5[nH]4)s3)cc2)c1 | 1.42% |
| Cc1ccc(OC2CCN(c3ccc(C(=O)NC4CC4)cn3)CC2)cc1 | 1.55% |
| CN(C)c1ccc(NC(=O)Nc2ccnc3ccc(Br)cc23)cc1 | 0.43% |
| c1ccc(CCNCc2cccc(-c3ccc(CNc4ccc5ncccc5c4)cc3)c2)cc1 | 3.8% |
| OC(CNc1ccnc(Nc2ccccc2)n1)c1cccc(C(F)(F)F)c1 (stereo not given) | 0.68% |
| Cc1ccc(CN2CCCN(Cc3cccc(NC(=O)c4cc5ccccc5s4)c3)CC2)cc1C | -0.17% |
| Cc1cc(N2CCC(N(C)C)C2)nc(Nc2ccc(Cl)cc2)n1 (stereo not given) | 4.87% |
| CCN1CCC(N(Cc2ccc(-c3ccc(C(F)(F)F)s3)cc2)C(=O)Cn2c(CCc3cccc(F)c3F)nc(=O)c3ccccc32)CC1 | 5.76% |
| COc1cc(NC(=O)Nc2cccc3ccccc23)c(OC)cc1Cl | 3.81% |
| CSCCC(C(=O)O)N1C(=O)c2ccccc2C1=O (stereo not given) | 0.77% |
| COc1ccc(-c2cc3ncnc(N4CCN(CCN5CCCC5)CC4)c3s2)cc1 | 0.9% |
| NC1CCCN(Cc2cccc(-c3ccc(-c4nc5cc(F)ccc5[nH]4)cc3)c2)C1 (stereo not given) | 3.43% |
| CCc1c(C)nc(-n2nc(C)cc2NC(=O)c2cccc3ccccc23)[nH]c1=O | 3.73% |
| COc1ccc2ncc(C#N)c(CCN3C4CCC3CC(NCc3ccc5c(n3)NC(=O)CS5)C4)c2c1 (stereo not given) | 1.45% |
| O=C(Nc1cccc(OC2CCN(Cc3ccccc3)CC2)c1)Nc1cccc([N+](=O)[O-])c1 | 2.57% |
| COc1ccc2c(NN=Cc3cccc(F)c3)ccnc2c1 | 4.14% |
| CC(C)N(Cc1ccc(-c2ccc(C(F)(F)F)cc2)cc1)C(=O)Cn1c(SCc2cccc(F)c2F)cc(=O)c2cc(CN3CCCCC3)ccc21 | 3.27% |
| Cc1c(C(=O)N2CCCC(C(F)(F)F)C2)sc2cccc(F)c12 (stereo not given) | 5.83% |
| C=CCn1c(Sc2ccc(C#N)c([N+](=O)[O-])c2)nnc1-c1cc(OC)cc(OC)c1 | 10.9% |

Reference: ChEMBL document CHEMBL3433997, “St. Jude Leishmania screening dataset” (2016)
